From PubChem BioAssay

test: NFkB reporter suppression in cystic fibrosis bronchial cells – cell-based, uHTS hits, panel, cytotoxicity readout, dose response (AID 624344); details: CF bronchial epithelial cells, PAF-induced NFkB reporter inhibition, with PAF, run 1; at 79 µM (top of the series) unless noted

For CCn1c(=O)c2c(cnn2C)c2ccccc21, which inhibition is on record?
Its inhibition is 117%.

With CCOc1cc2c(cc1O)C(=NO)CC1C2CCC2(C)C(O)CCC12 (configuration not stated) as the molecule, how does the inhibition read?
Its inhibition is 103%.

With CCOc1ccc(NCc2cc3c(C(C)(C)C)nn(-c4ccccc4)c3[nH]c2=O)cc1 as the molecule, how does the inhibition read?
The inhibition was 101%.

Which inhibition does the source give for CS(=O)(=O)Nc1cccc(-c2cc(NC=O)c3ncc(-c4ccc(F)cc4)n3c2)c1 here?
Its inhibition is 84%.

Which inhibition does the source give for C=C1C(=O)OC2CC1C(O)CC(C)=CCCC(C)=CC(O)CC2C (configuration not stated) here?
The inhibition was 103%.

For COc1ccc2cc3c(N)nn(C(=O)Cc4ccccc4OC)c3nc2c1, which inhibition is on record?
The inhibition was 106%.

Which inhibition does the source give for CN(C)CCCN(C(=O)CCSc1ccccc1)c1nc2cc3c(cc2s1)OCO3 here?
The inhibition was 106%.

Which inhibition does the source give for O=C(NNc1ccccc1Br)C(O)(c1cccc(C(F)(F)F)c1)c1cccc(C(F)(F)F)c1 here?
The inhibition was 103%.

For CC1CCc2sc3ncnc(N4CCOCC4)c3c2C1 (configuration not stated), which inhibition is on record?
The inhibition was 112%.

For COc1ccccc1NS(=O)(=O)c1ccc(-c2cnc(C3CC3)o2)cc1, which inhibition is on record?
The inhibition was 82.8%.

For Cc1cc(C)nc(Sc2ncnc(N)c2[N+](=O)[O-])n1, which inhibition is on record?
The inhibition was 96.2%.

For O=C(NCc1ccco1)c1nc2c(nnn2Cc2ccccc2Cl)c(=O)[nH]1, which inhibition is on record?
Its inhibition is 115%.

With CCC(=O)Nc1nc(C)c(-c2csc(Nc3cccc(O)c3)n2)s1 as the molecule, how does the inhibition read?
Its inhibition is 95.9%.

For Nc1nccc(SCc2ccc(Cl)cc2Cl)n1, which inhibition is on record?
Its inhibition is 72.7%.

Which inhibition does the source give for CC1C(=O)N(Cc2cn(Cc3ccco3)nn2)CCS(=O)(=O)N1Cc1ccc(-c2ccccc2C(F)(F)F)cc1 (configuration not stated) here?
The inhibition was 97.9%.

Which inhibition does the source give for CC(C)C[C@@H](CN1CCCC1CN1C(=S)NC[C@@H]1Cc1ccc(O)cc1)N1C[C@H](Cc2ccc(O)cc2)N(CCc2ccccc2)C1=S (some centres not stated) here?
The inhibition was 112%.

With CC(=O)c1cccc(NC(=O)COC(=O)c2ccc(S(C)(=O)=O)c([N+](=O)[O-])c2)c1 as the molecule, how does the inhibition read?
Its inhibition is 92.5%.
